Some test systems named below: DU-145 prostate; K-562 leukemia; MALME-3M melanoma; MDA-MB-231 breast; RXF 393 renal; SF-268 CNS; SF-295 CNS; SF-539 CNS; M14 melanoma; UACC-257 melanoma.
Experiment in all cases: NCI-60 one-dose screen, 48 h (100 = growth as untreated, 0 = no growth, -100 = all killed)
Holding throughout (details): 10 µM unless noted

About 83,000 compounds went through this panel and 20% of them were active in at least one assay; those are over-represented in the sample as a whole.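 Compound tested at a single concentration for 48 hours in 96-well plates; a percent growth value below 10 was scored as active.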 Values without a mark were called inactive. Active and inactive are the calls of the source.

In PubChem BioAssay (NCI) one finds growth data, which are given here for 13 molecules.

With `CC(=O)OCCCCCCn1c2ccccc2c2c3c(c4c5ccccc5n(C)c4c21)C(=O)N(O)C3=O`, the growth was 89.9% with DU-145 prostate; 59.7% in the assay with K-562 leukemia; 115% in the assay with MALME-3M melanoma; 64.5% in the assay on MDA-MB-231 breast; 100% with RXF 393 renal; 70.2% with SF-268 CNS. Further, the growth was 91.5% in the assay with SF-295 CNS, 94.3% in the assay with SF-539 CNS and 65.4% in the assay with M14 melanoma.

With `COC(=O)CCCCCn1c2ccccc2c2c3c(c4c5ccccc5[nH]c4c21)C(=O)N(O)C3=O`, the growth in the assay on DU-145 prostate was 80.6%; in the assay on K-562 leukemia it was 23.8%; in the assay on MALME-3M melanoma it was 96%; in the assay on MDA-MB-231 breast it was 41.8%; in the assay with RXF 393 renal it was 64.9%; with SF-268 CNS, 45.6%. For the same molecule, the growth in the assay on SF-295 CNS is 59.6%; with SF-539 CNS, 25.3%; in the assay on M14 melanoma, 39.5%.

With `CCC(c1ccc(OC)cc1)C(CC)c1ccc(O)c(CN2CCCCC2)c1` (centres undefined), the growth was 86.6% in the assay with DU-145 prostate; 15.4% with K-562 leukemia; 28.1% in the assay with MALME-3M melanoma; 77.6% in the assay with MDA-MB-231 breast; 53.7% in the assay with RXF 393 renal; 86.1% in the assay with SF-268 CNS. The growth in the assay on SF-295 CNS was 78.9%; in the assay with SF-539 CNS it was 69.3%; with M14 melanoma, 44.3%.

`COC(=O)[C@]12CC[C@@H](C)[C@H](C)[C@@H]1C1=CC(=O)[C@@H]3[C@@]4(C)C[C@@H](O)[C@H](O)[C@@]5(C)COC(=C45)C[C@@]3(C)[C@]1(C)CC2`: the growth is 92.7% in the assay on DU-145 prostate; 14.2% in the assay on K-562 leukemia; 68% in the assay on MALME-3M melanoma; 45.8% with MDA-MB-231 breast; 63.1% with RXF 393 renal; 80.8% with SF-268 CNS. The growth in the assay on SF-295 CNS is 61.3%; in the assay with SF-539 CNS, 54.1%; in the assay with M14 melanoma, 27.4%.

Take `CC(C)/C=C/CC[C@](C)(O)[C@H]1CC[C@]2(C)[C@@H]1CC[C@@H]1[C@@]3(C)C/C(=C/c4cccc(C(F)(F)F)c4)C(=O)C(C)(C)[C@@H]3CC[C@]12C`: the growth is 96.8% in the assay on DU-145 prostate; 86.2% with K-562 leukemia; 100% in the assay with MALME-3M melanoma; 88.9% with MDA-MB-231 breast; 105% in the assay on RXF 393 renal; 93.3% with SF-268 CNS. For the same molecule, the growth is 101% with SF-295 CNS, 97.6% with SF-539 CNS, 95.2% in the assay on UACC-257 melanoma and 91.5% in the assay with M14 melanoma.

In the case of `NC(=O)NCC1CCCCC1`, the growth in the assay with DU-145 prostate is 104%; in the assay on K-562 leukemia, 102%; in the assay on MALME-3M melanoma it was 99.3%; with MDA-MB-231 breast, 108%; in the assay with RXF 393 renal it was 101%; with SF-268 CNS, 99.1%. Further, the growth with SF-295 CNS was 93.1%; in the assay with SF-539 CNS, 91.4%; with M14 melanoma it was 104%.

`COc1cccc(-c2nn(-c3ccccc3)cc2-c2ccnc(NCCCNS(=O)(=O)c3ccccc3)c2)c1`: the growth in the assay with DU-145 prostate was 52%; in the assay on K-562 leukemia, 9.59% (active); in the assay with MALME-3M melanoma it was 68.7%; with MDA-MB-231 breast it was 20.6%; with RXF 393 renal, 36.4%; with SF-268 CNS, 47.1%. Moreover, the growth in the assay with SF-295 CNS was 16.8%; in the assay with SF-539 CNS, 57.5%; in the assay on M14 melanoma, 29.9%.

With `CCCCCCCC(=O)SCC/C=C/[C@@H]1CC(=O)NCc2cccc(n2)CN(Cc2ccc(Cl)cc2)CC(=O)N[C@@H](C(C)C)C(=O)O1`, the growth with DU-145 prostate was 20.6%; with K-562 leukemia, 9.09% (active); in the assay on MALME-3M melanoma, 25.1%; in the assay with MDA-MB-231 breast it was -1.33% (active); in the assay with RXF 393 renal, -20.4% (active); with SF-268 CNS, 18%. The growth is -68.2% (active) in the assay on SF-295 CNS, 14.7% in the assay with SF-539 CNS and 8.96% (active) in the assay on M14 melanoma.

With `C#CCn1c(C)cc(C)c(C#N)c1=O`, the growth is 110% with DU-145 prostate; 103% in the assay with K-562 leukemia; 96.9% with MALME-3M melanoma; 101% with MDA-MB-231 breast; 124% with RXF 393 renal; 98.3% in the assay with SF-268 CNS. For the same molecule, the growth is 99.7% in the assay on SF-295 CNS, 97.7% in the assay with SF-539 CNS, 103% with UACC-257 melanoma and 106% with M14 melanoma.

`COc1ccc(C2=NN(c3nc(-c4ccc(OC)cc4)c(C#N)c(=O)n3C)C(=O)CC2)cc1`: the growth in the assay on DU-145 prostate was 115%; with K-562 leukemia, 101%; with MALME-3M melanoma, 81.6%; with MDA-MB-231 breast it was 83.5%; in the assay with RXF 393 renal it was 97.5%; in the assay on SF-268 CNS it was 100%. For the same molecule, the growth in the assay with SF-295 CNS was 93.6%; with SF-539 CNS, 93.6%; in the assay on M14 melanoma it was 95.4%.

In the case of `CC[C@]12C=CCN3CC[C@@]4(c5cc([C@H]6CCC(=O)N6)c(OC)cc5N(C)[C@H]4[C@@](O)(C(=O)OC)[C@@H]1OC(C)=O)[C@@H]32`, the growth in the assay on DU-145 prostate was 119% [2.5 µM]; in the assay on K-562 leukemia, 105% [2.5 µM]; in the assay on MALME-3M melanoma, 97.5% [2.5 µM]; in the assay on MDA-MB-231 breast, 98.7% [2.5 µM]; with RXF 393 renal, 113% [2.5 µM]; in the assay with SF-268 CNS, 116% [2.5 µM]. Besides, the growth with SF-295 CNS was 100% [2.5 µM]; in the assay with SF-539 CNS it was 92.4% [2.5 µM]; in the assay on M14 melanoma, 95.5% [2.5 µM].

As to `c1ccc(CN2C(c3ccccc3)=Nc3ccccc3C2c2c[nH]c3ccccc23)cc1` (centres undefined), the growth in the assay with DU-145 prostate is 85.4%; in the assay on K-562 leukemia it was 4.88% (active); in the assay on MALME-3M melanoma it was 55.1%; in the assay on MDA-MB-231 breast, 26.7%; with RXF 393 renal, 42.9%; in the assay on SF-268 CNS, 71.2%. In addition, the growth in the assay with SF-295 CNS is 45.6%; with SF-539 CNS it was 58.1%; with M14 melanoma it was 28.9%.

Consider `COc1ccc(O)c(-c2cc(-c3ccc(Cl)cc3)c(C#N)c(=O)[nH]2)c1`, for which the growth is 102% in the assay on DU-145 prostate; 23.5% in the assay on K-562 leukemia; 105% in the assay with MALME-3M melanoma; 61.2% with MDA-MB-231 breast; 84.5% in the assay on RXF 393 renal; 85.2% in the assay with SF-268 CNS. The growth is 61.5% in the assay with SF-295 CNS, 52.4% in the assay on SF-539 CNS and 49.9% in the assay on M14 melanoma.
